Measured values: the supplement of paper PMC11732987, “Enantioselective OTUD7B fragment discovery through chemoproteomics screening and high-throughput optimisation” (Communications Chemistry, 2025)

Key:
Assay in all cases: log2 ratio of Biotin-Ahx-Ub-VS probe labelling (fragment/DMSO); higher = less target engagement (more negative = stronger competition), active = hit call of the paper (q ≤ 0.05, log2 ratio ≤ -1)
Details in all cases: compound concentration: 200 uM; treatment time: 3 h
USP34 = USP34 (UniProt Q70CQ2)
Sequence of USP34 (Q70CQ2 whole entry, the tested form may be a part): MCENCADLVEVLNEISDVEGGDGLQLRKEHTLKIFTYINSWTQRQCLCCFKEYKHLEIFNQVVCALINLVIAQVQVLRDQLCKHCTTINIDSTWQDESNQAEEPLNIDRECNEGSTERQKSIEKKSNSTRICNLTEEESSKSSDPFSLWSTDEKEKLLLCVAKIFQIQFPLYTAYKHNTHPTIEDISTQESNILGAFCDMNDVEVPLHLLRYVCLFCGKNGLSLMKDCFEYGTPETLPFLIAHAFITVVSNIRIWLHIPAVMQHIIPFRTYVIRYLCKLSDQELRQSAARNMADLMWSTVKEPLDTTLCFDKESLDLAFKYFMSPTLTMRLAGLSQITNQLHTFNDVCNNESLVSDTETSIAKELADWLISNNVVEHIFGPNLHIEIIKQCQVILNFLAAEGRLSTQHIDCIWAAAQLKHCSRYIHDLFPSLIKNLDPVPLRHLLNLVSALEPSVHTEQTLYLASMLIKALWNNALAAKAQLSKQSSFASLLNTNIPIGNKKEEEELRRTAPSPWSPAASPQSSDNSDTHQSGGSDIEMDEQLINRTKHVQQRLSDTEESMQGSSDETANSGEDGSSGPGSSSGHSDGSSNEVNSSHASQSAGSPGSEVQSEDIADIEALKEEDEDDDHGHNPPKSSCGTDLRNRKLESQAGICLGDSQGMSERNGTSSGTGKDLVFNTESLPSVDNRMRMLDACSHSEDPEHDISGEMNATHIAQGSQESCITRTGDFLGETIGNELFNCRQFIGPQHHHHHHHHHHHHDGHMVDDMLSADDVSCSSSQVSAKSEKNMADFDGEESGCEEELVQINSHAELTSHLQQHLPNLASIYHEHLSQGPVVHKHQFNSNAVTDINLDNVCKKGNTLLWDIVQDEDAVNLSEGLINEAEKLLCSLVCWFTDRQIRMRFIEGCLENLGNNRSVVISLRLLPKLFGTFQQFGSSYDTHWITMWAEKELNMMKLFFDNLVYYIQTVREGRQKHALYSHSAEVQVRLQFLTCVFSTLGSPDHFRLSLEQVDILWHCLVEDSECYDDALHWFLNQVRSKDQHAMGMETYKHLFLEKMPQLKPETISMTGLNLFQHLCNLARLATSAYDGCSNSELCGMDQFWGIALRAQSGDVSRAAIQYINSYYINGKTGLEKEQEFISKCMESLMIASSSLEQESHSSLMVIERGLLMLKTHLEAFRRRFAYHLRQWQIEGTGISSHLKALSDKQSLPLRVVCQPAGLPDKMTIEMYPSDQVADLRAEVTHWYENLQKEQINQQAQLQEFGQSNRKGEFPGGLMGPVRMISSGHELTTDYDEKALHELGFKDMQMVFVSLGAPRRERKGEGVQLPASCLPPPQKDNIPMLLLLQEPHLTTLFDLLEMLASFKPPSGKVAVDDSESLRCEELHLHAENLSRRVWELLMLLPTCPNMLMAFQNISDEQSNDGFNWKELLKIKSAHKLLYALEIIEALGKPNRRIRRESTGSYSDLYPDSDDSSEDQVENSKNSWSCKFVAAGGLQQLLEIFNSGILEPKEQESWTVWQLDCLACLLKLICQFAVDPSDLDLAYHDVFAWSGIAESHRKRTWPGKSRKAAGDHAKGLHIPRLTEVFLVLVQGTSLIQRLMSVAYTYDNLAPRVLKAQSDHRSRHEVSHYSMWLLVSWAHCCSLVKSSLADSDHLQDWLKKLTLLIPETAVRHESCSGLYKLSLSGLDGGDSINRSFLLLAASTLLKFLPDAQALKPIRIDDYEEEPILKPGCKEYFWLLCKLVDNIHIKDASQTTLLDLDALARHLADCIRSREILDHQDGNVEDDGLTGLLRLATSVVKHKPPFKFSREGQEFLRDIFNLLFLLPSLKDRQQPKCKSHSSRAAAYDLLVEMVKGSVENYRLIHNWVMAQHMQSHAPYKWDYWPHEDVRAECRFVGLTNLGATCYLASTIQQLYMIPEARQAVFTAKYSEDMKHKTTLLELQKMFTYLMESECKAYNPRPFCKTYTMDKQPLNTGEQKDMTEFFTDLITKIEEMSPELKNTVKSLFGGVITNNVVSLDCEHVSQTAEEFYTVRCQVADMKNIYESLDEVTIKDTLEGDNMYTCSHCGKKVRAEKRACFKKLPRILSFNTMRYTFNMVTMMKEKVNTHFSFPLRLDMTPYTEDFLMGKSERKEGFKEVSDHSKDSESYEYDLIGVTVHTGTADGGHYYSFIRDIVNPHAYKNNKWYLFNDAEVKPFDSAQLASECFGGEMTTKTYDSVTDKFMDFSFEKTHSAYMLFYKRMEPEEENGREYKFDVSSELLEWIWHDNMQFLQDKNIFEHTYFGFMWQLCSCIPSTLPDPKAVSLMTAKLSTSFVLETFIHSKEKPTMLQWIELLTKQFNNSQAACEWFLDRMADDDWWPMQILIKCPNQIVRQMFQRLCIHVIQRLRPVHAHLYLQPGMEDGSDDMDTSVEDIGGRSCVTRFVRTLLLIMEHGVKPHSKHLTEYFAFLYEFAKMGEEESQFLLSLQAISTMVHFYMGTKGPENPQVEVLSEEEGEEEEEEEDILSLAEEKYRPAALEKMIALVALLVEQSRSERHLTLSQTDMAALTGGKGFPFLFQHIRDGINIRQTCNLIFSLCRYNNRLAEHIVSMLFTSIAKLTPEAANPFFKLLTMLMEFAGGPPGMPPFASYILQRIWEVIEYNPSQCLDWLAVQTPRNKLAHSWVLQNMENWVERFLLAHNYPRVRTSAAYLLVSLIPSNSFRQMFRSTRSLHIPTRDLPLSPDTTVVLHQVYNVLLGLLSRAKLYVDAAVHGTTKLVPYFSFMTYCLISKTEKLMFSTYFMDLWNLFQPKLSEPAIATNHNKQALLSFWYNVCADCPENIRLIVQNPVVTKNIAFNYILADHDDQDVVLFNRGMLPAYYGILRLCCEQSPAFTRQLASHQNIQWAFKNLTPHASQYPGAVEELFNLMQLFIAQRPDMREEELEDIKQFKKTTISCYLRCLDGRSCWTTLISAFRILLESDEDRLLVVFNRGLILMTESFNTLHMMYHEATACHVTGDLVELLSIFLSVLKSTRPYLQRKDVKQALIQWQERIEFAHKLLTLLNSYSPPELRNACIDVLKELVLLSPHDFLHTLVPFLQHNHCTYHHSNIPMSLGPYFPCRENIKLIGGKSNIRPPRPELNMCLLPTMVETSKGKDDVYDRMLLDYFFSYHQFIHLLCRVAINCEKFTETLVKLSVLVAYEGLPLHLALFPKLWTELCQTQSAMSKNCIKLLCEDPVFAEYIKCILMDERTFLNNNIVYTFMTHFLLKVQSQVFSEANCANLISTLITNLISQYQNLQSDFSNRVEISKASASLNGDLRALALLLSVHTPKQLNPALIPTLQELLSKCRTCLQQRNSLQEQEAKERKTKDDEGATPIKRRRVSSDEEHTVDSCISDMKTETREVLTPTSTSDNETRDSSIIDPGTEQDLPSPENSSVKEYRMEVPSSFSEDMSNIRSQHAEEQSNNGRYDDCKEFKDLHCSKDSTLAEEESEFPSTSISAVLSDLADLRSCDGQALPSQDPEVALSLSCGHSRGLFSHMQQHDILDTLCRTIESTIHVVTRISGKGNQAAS
How it was run: (§1)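 Labelling with Biotin-Ahx-Ub-VS (0.5 µM final, 1 h) followed a 3 h triplicate treatment of HEK293T lysate (495 µg per sample, Tris/CHAPS/IGEPAL buffer with protease inhibitors) with fragment at 200 µM or vehicle. Labelled DUBs were NeutrAvidin-enriched, digested with LysC and trypsin, and run by diaPASEF LC-MS/MS. The values, average log2 fragment/vehicle ratios by unpaired t-test, come from global-median-normalised Spectronaut label-free quantities. Proteins with ≥2 unique peptides were used.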

USP36 = target: T1, USP36 (UniProt Q9P275)
T1 sequence (whole entry): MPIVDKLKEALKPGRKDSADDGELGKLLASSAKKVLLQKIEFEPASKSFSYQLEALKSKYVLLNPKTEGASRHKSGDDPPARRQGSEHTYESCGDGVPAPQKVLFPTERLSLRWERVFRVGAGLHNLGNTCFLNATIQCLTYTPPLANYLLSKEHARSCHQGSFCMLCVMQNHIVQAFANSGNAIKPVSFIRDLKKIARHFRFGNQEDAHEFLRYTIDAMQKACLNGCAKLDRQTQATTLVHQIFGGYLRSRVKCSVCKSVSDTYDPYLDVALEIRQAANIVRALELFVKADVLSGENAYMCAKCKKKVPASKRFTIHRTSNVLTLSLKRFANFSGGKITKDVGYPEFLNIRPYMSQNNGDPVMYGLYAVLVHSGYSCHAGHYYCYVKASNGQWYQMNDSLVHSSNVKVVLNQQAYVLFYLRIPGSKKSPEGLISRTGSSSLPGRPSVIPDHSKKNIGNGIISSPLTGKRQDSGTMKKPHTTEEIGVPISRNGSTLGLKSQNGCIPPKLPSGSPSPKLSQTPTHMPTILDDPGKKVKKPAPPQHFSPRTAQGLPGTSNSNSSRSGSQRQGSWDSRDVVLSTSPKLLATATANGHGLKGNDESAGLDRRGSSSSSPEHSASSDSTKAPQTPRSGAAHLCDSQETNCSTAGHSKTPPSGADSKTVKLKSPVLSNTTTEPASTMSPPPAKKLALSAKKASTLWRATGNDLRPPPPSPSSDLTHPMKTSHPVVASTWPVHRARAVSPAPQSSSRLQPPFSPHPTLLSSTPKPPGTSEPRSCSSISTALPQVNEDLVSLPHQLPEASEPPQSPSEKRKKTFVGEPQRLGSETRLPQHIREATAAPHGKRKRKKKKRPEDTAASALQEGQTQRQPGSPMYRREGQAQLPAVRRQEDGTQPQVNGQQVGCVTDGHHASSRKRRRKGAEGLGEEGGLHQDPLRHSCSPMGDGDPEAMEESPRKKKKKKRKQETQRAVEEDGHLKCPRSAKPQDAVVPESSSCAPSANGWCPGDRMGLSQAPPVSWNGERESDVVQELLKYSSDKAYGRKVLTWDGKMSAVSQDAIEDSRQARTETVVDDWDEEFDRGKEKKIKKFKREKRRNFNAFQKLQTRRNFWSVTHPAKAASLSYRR
How it was run: as §1

USP38 = target: T2, USP38 (UniProt Q8NB14)
T2 sequence (whole entry): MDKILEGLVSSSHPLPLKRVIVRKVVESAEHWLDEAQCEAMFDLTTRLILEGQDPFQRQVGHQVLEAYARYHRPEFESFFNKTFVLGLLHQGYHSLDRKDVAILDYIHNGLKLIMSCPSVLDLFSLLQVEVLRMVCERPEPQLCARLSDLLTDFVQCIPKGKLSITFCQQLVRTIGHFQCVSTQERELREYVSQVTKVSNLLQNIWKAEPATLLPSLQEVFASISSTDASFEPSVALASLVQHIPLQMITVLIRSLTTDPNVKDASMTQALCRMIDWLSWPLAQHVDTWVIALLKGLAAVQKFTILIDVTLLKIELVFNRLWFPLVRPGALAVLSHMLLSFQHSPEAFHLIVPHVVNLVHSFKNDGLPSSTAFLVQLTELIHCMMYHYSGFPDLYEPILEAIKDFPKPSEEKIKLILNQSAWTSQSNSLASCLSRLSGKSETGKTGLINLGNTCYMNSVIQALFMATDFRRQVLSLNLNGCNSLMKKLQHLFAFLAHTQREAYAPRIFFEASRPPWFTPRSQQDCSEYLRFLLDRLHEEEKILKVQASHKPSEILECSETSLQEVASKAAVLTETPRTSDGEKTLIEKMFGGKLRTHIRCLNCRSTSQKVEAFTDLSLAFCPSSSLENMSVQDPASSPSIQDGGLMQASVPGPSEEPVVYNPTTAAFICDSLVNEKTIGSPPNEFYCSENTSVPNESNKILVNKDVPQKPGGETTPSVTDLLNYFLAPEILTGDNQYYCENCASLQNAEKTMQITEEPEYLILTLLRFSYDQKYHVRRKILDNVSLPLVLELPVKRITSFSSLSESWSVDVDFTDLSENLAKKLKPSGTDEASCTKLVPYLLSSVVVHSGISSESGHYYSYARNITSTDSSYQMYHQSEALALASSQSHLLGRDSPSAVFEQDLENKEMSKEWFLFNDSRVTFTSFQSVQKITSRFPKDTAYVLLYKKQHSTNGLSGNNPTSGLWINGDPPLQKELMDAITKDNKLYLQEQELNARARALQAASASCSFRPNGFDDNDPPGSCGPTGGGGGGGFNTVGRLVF
How it was run: as §1

USP39 = target: T3, USP39 (UniProt Q53GS9)
T3 sequence (whole entry): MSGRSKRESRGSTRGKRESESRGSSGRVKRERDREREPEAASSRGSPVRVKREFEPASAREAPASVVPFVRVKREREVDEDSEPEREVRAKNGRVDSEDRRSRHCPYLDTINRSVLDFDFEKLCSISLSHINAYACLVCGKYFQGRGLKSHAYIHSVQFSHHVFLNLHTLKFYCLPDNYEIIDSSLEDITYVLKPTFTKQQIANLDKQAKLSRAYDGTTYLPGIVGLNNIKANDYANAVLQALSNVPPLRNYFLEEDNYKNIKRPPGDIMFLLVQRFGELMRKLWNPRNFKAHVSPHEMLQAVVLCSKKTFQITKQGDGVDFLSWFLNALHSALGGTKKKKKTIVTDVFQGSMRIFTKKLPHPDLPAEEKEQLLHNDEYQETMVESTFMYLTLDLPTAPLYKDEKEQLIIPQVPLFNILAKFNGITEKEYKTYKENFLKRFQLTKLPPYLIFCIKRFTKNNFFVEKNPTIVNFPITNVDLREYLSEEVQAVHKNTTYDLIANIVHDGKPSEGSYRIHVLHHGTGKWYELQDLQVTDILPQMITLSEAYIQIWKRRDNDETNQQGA
How it was run: as §1

USP4 = target: T4, USP4 (UniProt Q13107)
T4 sequence (whole entry): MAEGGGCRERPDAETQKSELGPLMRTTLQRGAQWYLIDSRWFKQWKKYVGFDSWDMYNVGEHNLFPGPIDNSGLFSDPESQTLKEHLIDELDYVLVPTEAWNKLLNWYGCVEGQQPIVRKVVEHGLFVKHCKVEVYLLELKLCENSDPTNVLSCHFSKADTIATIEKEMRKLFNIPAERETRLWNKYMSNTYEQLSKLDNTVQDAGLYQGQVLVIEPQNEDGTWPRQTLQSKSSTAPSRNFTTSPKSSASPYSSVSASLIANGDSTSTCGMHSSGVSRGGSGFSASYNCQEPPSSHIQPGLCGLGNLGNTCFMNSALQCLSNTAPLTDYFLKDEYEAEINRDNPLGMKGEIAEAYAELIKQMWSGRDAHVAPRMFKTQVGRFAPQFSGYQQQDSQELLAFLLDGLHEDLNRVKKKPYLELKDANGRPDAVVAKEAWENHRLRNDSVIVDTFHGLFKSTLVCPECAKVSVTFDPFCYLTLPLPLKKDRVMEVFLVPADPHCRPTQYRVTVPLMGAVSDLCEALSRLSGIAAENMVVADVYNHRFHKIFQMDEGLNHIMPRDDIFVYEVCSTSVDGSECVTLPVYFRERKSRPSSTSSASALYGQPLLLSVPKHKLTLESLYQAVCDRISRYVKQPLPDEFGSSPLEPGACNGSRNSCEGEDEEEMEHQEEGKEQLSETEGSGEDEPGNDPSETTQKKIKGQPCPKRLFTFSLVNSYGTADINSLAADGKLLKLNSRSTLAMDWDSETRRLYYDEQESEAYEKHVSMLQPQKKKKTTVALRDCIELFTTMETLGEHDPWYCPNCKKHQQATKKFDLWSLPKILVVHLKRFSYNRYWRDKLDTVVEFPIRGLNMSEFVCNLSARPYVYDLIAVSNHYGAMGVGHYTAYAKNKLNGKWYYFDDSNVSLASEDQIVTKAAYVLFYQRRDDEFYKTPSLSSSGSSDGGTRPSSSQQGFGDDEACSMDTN
How it was run: as §1

Measured: log2 ratio of Biotin-Ahx-Ub-VS probe labelling

COCC[C@@H](NC(=O)CCl)c1ccccc1
inactive: USP34 -0.0495 | USP36 -0.11 | USP38 0.0786 | USP39 -0.0498 | USP4 0.0432
